# GPR32 ag: activates human resolvin D1 receptor GPR32. O75388. CHO-K1 GPR32 beta-arrestin PathHunter luminescence, 90 min; zero percent set by DMSO-only wells. activation, % at 76.9 µM. 48,000 tested, 2.5% active. AID 1346428;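 active = activation of at least 60% and not above a set upper limit, about 1 call in 100 departs from these limits; inconclusive = activation of 40% to 60%, or above that upper limit; inactive = activation under 40%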; note: 0% is about no effect
#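 Luminescent readout of beta-Gal complementation quantifies ligand-induced beta-arrestin association with GPR32 in CHO-K1 cells; 90 min compound incubation at 37 °C, detection 1 h at room temperature.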
# SKOV3 invasion: blocks SKOV3ip1 adhesion and invasion in omental model; SKOV3ip1-GFP adhesion/invasion on 3D omental model, fluorescence; Potency, µM (top dose mostly 45.8 µM), inactives show top-dose activity change, negative = inhibition, hits mostly inhibitors; 46,000 tested, 0.1% active;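 note: potency is the fitted concentration of half-maximal effect; plate controls were DMSO wells for no effect and tomatine positive control wells for full effect; nearly all actives have a fitted effect of over 65% in size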
#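 A 3D layer of primary human omental fibroblasts, mesothelial cells, fibronectin and collagen I, grown 48 hr, received SKOV3ip1-GFP cells in serum-free medium plus compounds at 0.36-46 umol/L. After 2 hr RT and 16 hr 37 C, fixed adherent GFP cells were counted; normalized to DMSO and tomatine.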
# HTT-AS act: activates huntingtin-antisense promoter activity; HEK293 HTT-AS promoter firefly luciferase reporter, 24 h; response scale: percent change from vehicle, -100% = no light; Potency, µM (highest dose often 57.5 µM), for inactives: at the top dose activity change, positive = activation, actives largely listed as activators; 48,000 tested, 0.24% active; AID 1508624; note: potency is the fitted concentration of half-maximal effect; nearly all actives have a fitted effect of over 55% in size
#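 Luminescence was read after Dual-Glo reagent and a 10 min room-temperature incubation. Values were normalized to vehicle (0% activity) and zero RLU (-100% activity). Reporter HEK293 cells had been exposed to compounds (up to 57.5 uM final) for 24 h.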
# NTMT1 inhibitor: blocks human N-terminal methyltransferase 1 activity. Q9BV86. NTMT1 MTase-Glo SAH luminescence, purified enzyme. Potency, µM (titrated, usually from 114 µM), inactives show at the top dose activity change, negative = inhibition, actives largely listed as inhibitors. 59,000 tested, 2.5% active;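 note: potency is the fitted concentration of half-maximal effect; plate controls were DMSO vehicle for no effect and no enzyme for full effect; nearly all actives have a fitted effect of over 65% in size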
# Target sequence (Q9BV86 whole entry, looked up): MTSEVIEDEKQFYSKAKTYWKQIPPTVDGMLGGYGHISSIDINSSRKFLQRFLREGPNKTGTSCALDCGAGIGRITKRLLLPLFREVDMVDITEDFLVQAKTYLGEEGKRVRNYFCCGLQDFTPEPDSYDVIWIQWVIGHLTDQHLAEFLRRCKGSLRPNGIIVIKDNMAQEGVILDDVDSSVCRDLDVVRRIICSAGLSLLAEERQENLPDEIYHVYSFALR
# HTT prom inh: inhibitors of huntingtin promoter activity | 48,000 tested, 0.93% active | HEK293 HTT promoter firefly luciferase reporter, 24 h | Potency, µM (series often up to 57.5 µM), inactives show at the top dose activity change, negative = inhibition, usual class: inhibitors | AID 1508623; note: potency is the fitted concentration of half-maximal effect; nearly all actives have a fitted effect of over 50% in size
#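 Firefly luciferase readout (Dual-Glo, 10 min RT) after 24 h, 37 °C compound exposure (final up to 57.5 uM) of HEK293 reporter cells cultured 24 h beforehand; PTC124 at 50 uM final as control inhibitor; activity scaled vehicle 0%, zero RLU -100%.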
# DYRK1A inh: human DYRK1A kinase inhibition by ATP depletion readout; 100 tested, 80% active; Potency, µM (titrated, usually from 76.9 µM), for inactives: top-dose activity change, negative = inhibition, usual class: inhibitors; recombinant DYRK1A, Kinase-Glo ATP depletion luminescence; AID 2705; shares compounds with NTMT1 inhibitor
# CLK4 inh: confirmation of human CLK4 kinase inhibitors, SAR round 2 | 90 tested, 90% active | AID 493204 | recombinant Clk4, Kinase-Glo ATP luminescence, 4.5 h | shares compounds with NTMT1 inhibitor | Potency, µM (titrated, usually from 76.9 µM), without a hit: top-dose activity, negative = inhibition, actives largely listed as inhibitors
# NNMT counter: blocks human NNMT methyltransferase | shares compounds with NTMT1 inhibitor | NNMT MTase-Glo luminescence, SAH detection | 120 tested, 10% active | Potency, µM (titrated, usually from 57.1 µM), for the others: top-dose activity, negative = inhibition, most hits filed as inhibitors
# Target sequence (P40261 whole entry, looked up): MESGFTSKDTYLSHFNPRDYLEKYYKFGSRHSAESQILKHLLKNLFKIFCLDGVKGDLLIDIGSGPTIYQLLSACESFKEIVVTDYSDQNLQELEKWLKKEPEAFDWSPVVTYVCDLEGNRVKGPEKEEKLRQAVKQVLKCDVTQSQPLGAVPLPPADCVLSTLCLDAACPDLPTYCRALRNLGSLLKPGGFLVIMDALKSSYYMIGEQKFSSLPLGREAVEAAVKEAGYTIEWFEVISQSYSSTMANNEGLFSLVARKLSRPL
# * hit, by the source's call; i = inactive; u = inconclusive; x = no result given; [ ] = dose if it differs, or a comment. Compounds with a hit are over-represented: about 4.5% of the library has one in this group of screens. Unless noted, calls come from the whole dose curve; as a rule, active = well fitted curve in the direction sought with a large enough effect; inconclusive = small, poorly fitted or top-dose-only effect, or another doubt; inactive = no such curve, though single readings can be large; an effect the other way counts as inactive or inconclusive.
SMILES,GPR32 ag,SKOV3 invasion,HTT-AS act,NTMT1 inhibitor,HTT prom inh,others
Cc1c(Cl)cccc1NC(=O)CN1C(=O)c2ccccc2Sc2ncccc21,2,i,-32%,1%,-27%,
CCOC(=O)c1c(N)n(-c2cc(C)cc(C)c2)c2nc3ccccc3nc12,-6,0%,x,x,x,
O=C(c1ccco1)N1CCN(c2nc3c(Cl)cccc3s2)CC1,-7,6%,26%,-18%,-2%,
CC(=O)c1cccc(NS(=O)(=O)c2ccc3[nH]c4c(c3c2)CCCCC4)c1,32,-11%,-75%,-11%,u,
COc1ccc(CC2C(=O)NC(C)C(=O)N(C)C3Cc4ccc(cc4)Oc4cc(ccc4OC4OC(CO)C(O)C(O)C4O)CC(C(=O)NC(C)C(=O)NC(C)C(=O)N2C)N(C)C3=O)cc1 (stereo not given),x,x,x,11%[12.6 µM],x,
OCc1ccc(-c2ccc3ncnc(NCCc4cnc[nH]4)c3c2)o1,x,x,x,u,x,DYRK1A inh=23µM*
CCc1ccccc1NC(=O)C1CCCN(c2nnc(-n3c(C)ccc3C)s2)C1 (stereo not given),-22,0%,-13%,-2%,-28%,
CC(C)(C)CNc1ncnc2ccc(-c3ccc4c(c3)OCO4)cc12,x,x,x,x,x,DYRK1A inh=0.0091µM*
Cc1ccnc(NC(c2cccc(O)c2)c2ccc3ccc(C)nc3c2O)c1 (stereo not given),-52,-3%,-10%,11%,-6%,
Cc1cccc(C(=O)Nc2ccc3nc(SCCOc4ccccc4)sc3c2)c1,14,i,-14%,15%,-6%,
CCc1cccc(CC)c1NC(=O)CN1C(=O)C(=O)c2ccccc21,-73,-6%,-15%,9%,-11%,
CCOC(=O)c1ccoc1-c1ccc2ncnc(NCc3csc(C)n3)c2c1,x,x,x,-4%,x,DYRK1A inh=-11%
CCCCCOc1ccc(-c2ccc(-c3ccc(C(=O)N[C@H]4C[C@@H](O)[C@@H](O)NC(=O)[C@@H]5[C@@H](O)[C@@H](C)CN5C(=O)[C@H]([C@@H](C)O)NC(=O)[C@H]([C@H](O)[C@@H](O)c5ccc(O)cc5)NC(=O)[C@@H]5C[C@@H](O)CN5C(=O)[C@H]([C@@H](C)O)NC4=O)cc3)cc2)cc1,x,x,x,5%[29.8 µM],x,NNMT counter=-4%[28.6 µM]
Cc1cc(O)c(-c2ccc([C@@H](C)CN(C)C)cc2)c2c1[nH]c(=O)c1sccc12,x,x,x,25µM*,x,NNMT counter=u
CCNC(=O)c1ccc(-c2ccc3ncnc(NCCc4cnc[nH]4)c3c2)o1,x,x,x,-3%[57.5 µM],x,CLK4 inh=1.3µM*
CC(C)(C)c1ccc(-c2nc3ccccc3[nH]2)cc1,x,x,x,10µM*,x,NNMT counter=u
COc1cccc(CNC(=O)C2CCC(CNS(=O)(=O)c3ccc(Br)s3)CC2)c1 (stereo not given),20,9%,-17%,-3%,-9%,
COC(=O)/C=C/C=C/C(=O)OC1C=C2COC(=O)C2(O)C2(C)CCCC(C)(C)C12 (stereo not given),x,x,x,15%[29.8 µM],x,
CCNc1cc(NC2CCC(O)CC2)nc(Nc2ccc3c(ccn3Cc3ccccc3)c2)n1 (stereo not given),x,-7%,-21%,u,-20%,
Cc1cc(C)c(S(=O)(=O)Nc2cc(-c3cn4ccccc4n3)ccc2C)cc1C,14,4%,-17%,2%,u,
CCN1CCN(c2oc(/C=C/c3ccc(OC)c(OC)c3)nc2C#N)CC1,-9,-3%,-14%,-7%,-12%,
Cc1nc(NC2CCCCC2)c2nc(-c3ccccc3)n(CCN(C)C)c2n1,x,x,x,-6%,x,
CCC1CCCCN1S(=O)(=O)c1ccc2c(c1)CCCN2C(C)=O (stereo not given),-20,3%,-24%,-2%,u,
CCCNc1ncnc2ccc(-c3ccc4c(c3)OCO4)cc12,x,x,x,x,x,CLK4 inh=0.041µM*
CCC(=O)N1CCc2cc(S(=O)(=O)CCC(=O)NCc3ccc(OC)cc3)ccc21,-3,8%,-11%,17%,-1%,
